# According to publication PMC8384837, “Expanding the binding specificity for RNA recognition by a PUF domain”:
# Residue numbers refer to the chain shown, from its start.
# What was measured:
# Assay in all cases: yeast three-hybrid, YBZ-1, SC-Leu-His + 0.5 mM 3-AT, 4 days
# Settings in all cases: tags: N-Gal4 AD-HA kept; label: inside an RPR1-promoter hybrid RNA with tandem MS2 sites; ssRNA
# PUM1 PUF domain R1-GRR = PUM1 PUF domain R1-GRR (Homo sapiens, UniProt Q14671 828-1176, S863G;Q867R)
# Summary of the method: (§1)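 Repeat regions from input (SC-Leu) and selection (SC-Leu-His + 0.5 mM 3-AT) plates were PCR-amplified and Illumina-sequenced after four days of growth. The cells were strain YBZ-1 with a LexA–MS2 coat fusion and a HIS3 reporter, co-expressing Pumilio-1 PUF domain libraries and matching RNA elements from a centromeric plasmid. The interaction score is the log change in variant frequency from input to selection, taken in log2 with a pseudocount of 1 for absent variants.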
# PUM1 PUF domain R5-FRD = PUM1 PUF domain R5-FRD (Homo sapiens, UniProt Q14671 828-1176, C1007F;Q1011D)
# Summary of the method: as §1
# PUM1 PUF domain R3-SPS = PUM1 PUF domain R3-SPS (Homo sapiens, UniProt Q14671 828-1176, C935S;R936P;Q939S)
# Summary of the method: as §1
# PUM1 PUF domain R3-LFV = PUM1 PUF domain R3-LFV (Homo sapiens, UniProt Q14671 828-1176, C935L;R936F;Q939V)
# Summary of the method: as §1
# PUM1 PUF domain R3-LRS = PUM1 PUF domain R3-LRS (Homo sapiens, UniProt Q14671 828-1176, C935L;Q939S)
# Summary of the method: as §1
# PUM1 PUF domain R6-SWK = molecular target: T1, PUM1 PUF domain R6-SWK (Homo sapiens, UniProt Q14671 828-1176, N1043S;Y1044W;Q1047K)
# T1 sequence: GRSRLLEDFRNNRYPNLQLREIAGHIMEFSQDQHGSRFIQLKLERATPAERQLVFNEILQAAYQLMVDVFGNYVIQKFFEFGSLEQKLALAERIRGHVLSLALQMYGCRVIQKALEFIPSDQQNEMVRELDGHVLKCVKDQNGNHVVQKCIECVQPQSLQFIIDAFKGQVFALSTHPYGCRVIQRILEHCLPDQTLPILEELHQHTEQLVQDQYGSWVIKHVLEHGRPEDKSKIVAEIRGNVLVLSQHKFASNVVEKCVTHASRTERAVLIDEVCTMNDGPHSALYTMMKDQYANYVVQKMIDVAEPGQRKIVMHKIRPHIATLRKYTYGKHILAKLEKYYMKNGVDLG
# Summary of the method: as §1
# PUM1 PUF domain R6-RHR = molecular target: T2, PUM1 PUF domain R6-RHR (Homo sapiens, UniProt Q14671 828-1176, N1043R;Y1044H;Q1047R)
# T2 sequence: T1 sequence with S216R, W217H, K220R
# Summary of the method: as §1
# PUM1 PUF domain R1-NIG = PUM1 PUF domain R1-NIG (Homo sapiens, UniProt Q14671 828-1176, S863N;R864I;Q867G)
# Summary of the method: as §1
# PUM1 PUF domain R8-RRI = PUM1 PUF domain R8-RRI (Homo sapiens, UniProt Q14671 828-1176, N1122R;Y1123R;Q1126I)
# Summary of the method: as §1
# PUM1 PUF domain R8-HYL = PUM1 PUF domain R8-HYL (Homo sapiens, UniProt Q14671 828-1176, N1122H;Q1126L)
# Summary of the method: as §1
sequence,measurement,setting,value
GGCUAGAACUAGUGGAUCCCCCGGCGCCCGGCGGCUCGAGCCCGGGUAAGUGUAAAUGGUCUGCAUGCCGCCGGGCGCCAUGCCUGCAGGUCGACUCUAGAAAACAUG,binding signal,PUM1 PUF domain R1-GRR,1.78 log2 enrichment (interaction score)
GGCUAGAACUAGUGGAUCCCCCGGCGCCCGGCGGCUCGAGCCCGGGUAAGUGUCAAUAGUCUGCAUGCCGCCGGGCGCCAUGCCUGCAGGUCGACUCUAGAAAACAUG,binding signal,PUM1 PUF domain R5-FRD,2.84 log2 enrichment (interaction score)
GGCUAGAACUAGUGGAUCCCCCGGCGCCCGGCGGCUCGAGCCCGGGUAAGUGUAAUUAGUCUGCAUGCCGCCGGGCGCCAUGCCUGCAGGUCGACUCUAGAAAACAUG,binding signal,PUM1 PUF domain R3-SPS,1.47 log2 enrichment (interaction score)
same,binding signal,PUM1 PUF domain R3-LFV,4.09 log2 enrichment (interaction score)
same,binding signal,PUM1 PUF domain R3-LRS,1.26 log2 enrichment (interaction score)
GGCUAGAACUAGUGGAUCCCCCGGCGCCCGGCGGCUCGAGCCCGGGUAAGUGAAAAUAGUCUGCAUGCCGCCGGGCGCCAUGCCUGCAGGUCGACUCUAGAAAACAUG,binding signal,PUM1 PUF domain R6-SWK,1.25 log2 enrichment (interaction score)
same,binding signal,PUM1 PUF domain R6-RHR,1.86 log2 enrichment (interaction score)
GGCUAGAACUAGUGGAUCCCCCGGCGCCCGGCGGCUCGAGCCCGGGUAAGUGUAAAUUGUCUGCAUGCCGCCGGGCGCCAUGCCUGCAGGUCGACUCUAGAAAACAUG,binding signal,PUM1 PUF domain R1-NIG,3.06 log2 enrichment (interaction score)
same,binding signal,PUM1 PUF domain R1-GRR,2.59 log2 enrichment (interaction score)
GGCUAGAACUAGUGGAUCCCCCGGCGCCCGGCGGCUCGAGCCCGGGUAAGUGUAAGUAGUCUGCAUGCCGCCGGGCGCCAUGCCUGCAGGUCGACUCUAGAAAACAUG,binding signal,PUM1 PUF domain R3-LFV,5.59 log2 enrichment (interaction score)
same,binding signal,PUM1 PUF domain R3-LRS,4.15 log2 enrichment (interaction score)
GGCUAGAACUAGUGGAUCCCCCGGCGCCCGGCGGCUCGAGCCCGGGUAAGUGUAAAUAGUCUGCAUGCCGCCGGGCGCCAUGCCUGCAGGUCGACUCUAGAAAACAUG,binding signal,PUM1 PUF domain R6-SWK,6.97 log2 enrichment (interaction score)
same,binding signal,PUM1 PUF domain R3-SPS,3.13 log2 enrichment (interaction score)
same,binding signal,PUM1 PUF domain R5-FRD,1.06 log2 enrichment (interaction score)
same,binding signal,PUM1 PUF domain R8-RRI,1.24 log2 enrichment (interaction score)
same,binding signal,PUM1 PUF domain R3-LFV,3.48 log2 enrichment (interaction score)
same,binding signal,PUM1 PUF domain R6-RHR,3.36 log2 enrichment (interaction score)
GGCUAGAACUAGUGGAUCCCCCGGCGCCCGGCGGCUCGAGCCCGGGUAAGUGUAAAUCGUCUGCAUGCCGCCGGGCGCCAUGCCUGCAGGUCGACUCUAGAAAACAUG,binding signal,PUM1 PUF domain R1-GRR,3.99 log2 enrichment (interaction score)
GGCUAGAACUAGUGGAUCCCCCGGCGCCCGGCGGCUCGAGCCCGGGUAAGUGUAACUAGUCUGCAUGCCGCCGGGCGCCAUGCCUGCAGGUCGACUCUAGAAAACAUG,binding signal,PUM1 PUF domain R3-LFV,2.66 log2 enrichment (interaction score)
GGCUAGAACUAGUGGAUCCCCCGGCGCCCGGCGGCUCGAGCCCGGGUAAGCGUAAAUAGUCUGCAUGCCGCCGGGCGCCAUGCCUGCAGGUCGACUCUAGAAAACAUG,binding signal,PUM1 PUF domain R8-RRI,2.58 log2 enrichment (interaction score)
same,binding signal,PUM1 PUF domain R8-HYL,2.26 log2 enrichment (interaction score)
